As a reminder, the inhibition is the relative decrease from the control value, in per cent.

For 4 molecules, inhibition results are on record in ChEMBL document CHEMBL1961873, “Compounds: GSK PKIS; Assays: Nanosyn kinase panel” (2012).

The target of test [1] is T1, Ephrin type-B receptor 2 (Homo sapiens) (UniProt P29323).
T1 sequence (whole entry): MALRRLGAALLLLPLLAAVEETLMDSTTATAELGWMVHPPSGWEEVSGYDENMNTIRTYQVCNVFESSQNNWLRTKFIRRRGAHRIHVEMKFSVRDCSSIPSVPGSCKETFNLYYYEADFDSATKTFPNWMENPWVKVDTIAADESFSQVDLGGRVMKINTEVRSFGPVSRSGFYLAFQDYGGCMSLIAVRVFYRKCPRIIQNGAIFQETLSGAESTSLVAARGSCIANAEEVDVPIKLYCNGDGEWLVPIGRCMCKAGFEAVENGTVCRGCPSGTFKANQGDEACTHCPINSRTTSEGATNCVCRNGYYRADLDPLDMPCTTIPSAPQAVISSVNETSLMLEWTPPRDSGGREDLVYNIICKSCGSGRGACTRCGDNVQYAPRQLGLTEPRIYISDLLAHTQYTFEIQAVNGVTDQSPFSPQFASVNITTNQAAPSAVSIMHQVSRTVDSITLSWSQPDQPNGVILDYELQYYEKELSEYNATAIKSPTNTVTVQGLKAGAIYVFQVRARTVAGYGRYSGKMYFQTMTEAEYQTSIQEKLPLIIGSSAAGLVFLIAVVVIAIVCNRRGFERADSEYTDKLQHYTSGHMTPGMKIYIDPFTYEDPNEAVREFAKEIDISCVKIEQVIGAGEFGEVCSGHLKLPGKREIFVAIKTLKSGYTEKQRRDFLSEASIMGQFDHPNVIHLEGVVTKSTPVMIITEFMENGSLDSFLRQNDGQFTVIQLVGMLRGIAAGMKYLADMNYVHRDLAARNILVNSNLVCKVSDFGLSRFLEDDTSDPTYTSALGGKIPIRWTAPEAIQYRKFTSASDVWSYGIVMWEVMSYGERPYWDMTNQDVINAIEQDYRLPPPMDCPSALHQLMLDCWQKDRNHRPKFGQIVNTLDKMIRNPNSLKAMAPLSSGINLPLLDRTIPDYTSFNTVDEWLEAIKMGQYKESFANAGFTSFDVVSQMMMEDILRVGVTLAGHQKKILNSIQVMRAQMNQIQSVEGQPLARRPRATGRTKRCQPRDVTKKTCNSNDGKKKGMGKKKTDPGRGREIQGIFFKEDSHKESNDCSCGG
The note with it: at 1 µM.

For test [2], the target named is T2, Ephrin type-B receptor 3 (Homo sapiens) (UniProt P54753).
T2 sequence (whole entry): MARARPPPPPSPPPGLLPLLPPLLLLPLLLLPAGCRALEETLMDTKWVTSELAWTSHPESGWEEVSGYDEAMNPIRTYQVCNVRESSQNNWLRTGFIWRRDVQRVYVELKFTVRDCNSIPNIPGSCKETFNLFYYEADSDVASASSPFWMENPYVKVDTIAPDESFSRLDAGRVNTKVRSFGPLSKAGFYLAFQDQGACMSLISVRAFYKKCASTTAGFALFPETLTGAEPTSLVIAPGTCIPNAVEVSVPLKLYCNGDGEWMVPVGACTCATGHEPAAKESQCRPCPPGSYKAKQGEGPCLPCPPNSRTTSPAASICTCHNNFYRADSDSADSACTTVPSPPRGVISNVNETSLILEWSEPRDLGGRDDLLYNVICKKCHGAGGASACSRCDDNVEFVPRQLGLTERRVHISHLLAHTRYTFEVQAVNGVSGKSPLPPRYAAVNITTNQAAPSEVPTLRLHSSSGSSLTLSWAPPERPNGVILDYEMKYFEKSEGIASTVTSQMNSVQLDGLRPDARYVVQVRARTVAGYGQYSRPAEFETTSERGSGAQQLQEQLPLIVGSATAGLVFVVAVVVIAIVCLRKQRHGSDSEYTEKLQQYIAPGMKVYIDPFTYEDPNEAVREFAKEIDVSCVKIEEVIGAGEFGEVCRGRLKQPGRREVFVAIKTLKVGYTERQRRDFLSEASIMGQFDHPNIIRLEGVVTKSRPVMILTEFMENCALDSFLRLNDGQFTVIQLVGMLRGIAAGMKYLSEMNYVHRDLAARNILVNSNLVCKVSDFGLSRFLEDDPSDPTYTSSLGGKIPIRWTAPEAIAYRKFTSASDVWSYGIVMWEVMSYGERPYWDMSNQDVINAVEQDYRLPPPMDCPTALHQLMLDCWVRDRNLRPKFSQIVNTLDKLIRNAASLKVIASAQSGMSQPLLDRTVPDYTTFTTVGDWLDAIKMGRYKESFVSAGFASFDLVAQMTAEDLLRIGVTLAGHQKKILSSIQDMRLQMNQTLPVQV
The note with it: at 0.1 µM.

Test [3] concerns the target T2, Ephrin type-B receptor 3 (Homo sapiens). The note with it: at 1 µM.
Test [4] has as its target T3, Ephrin type-B receptor 4 (Homo sapiens) (UniProt P54760).
T3 sequence (whole entry): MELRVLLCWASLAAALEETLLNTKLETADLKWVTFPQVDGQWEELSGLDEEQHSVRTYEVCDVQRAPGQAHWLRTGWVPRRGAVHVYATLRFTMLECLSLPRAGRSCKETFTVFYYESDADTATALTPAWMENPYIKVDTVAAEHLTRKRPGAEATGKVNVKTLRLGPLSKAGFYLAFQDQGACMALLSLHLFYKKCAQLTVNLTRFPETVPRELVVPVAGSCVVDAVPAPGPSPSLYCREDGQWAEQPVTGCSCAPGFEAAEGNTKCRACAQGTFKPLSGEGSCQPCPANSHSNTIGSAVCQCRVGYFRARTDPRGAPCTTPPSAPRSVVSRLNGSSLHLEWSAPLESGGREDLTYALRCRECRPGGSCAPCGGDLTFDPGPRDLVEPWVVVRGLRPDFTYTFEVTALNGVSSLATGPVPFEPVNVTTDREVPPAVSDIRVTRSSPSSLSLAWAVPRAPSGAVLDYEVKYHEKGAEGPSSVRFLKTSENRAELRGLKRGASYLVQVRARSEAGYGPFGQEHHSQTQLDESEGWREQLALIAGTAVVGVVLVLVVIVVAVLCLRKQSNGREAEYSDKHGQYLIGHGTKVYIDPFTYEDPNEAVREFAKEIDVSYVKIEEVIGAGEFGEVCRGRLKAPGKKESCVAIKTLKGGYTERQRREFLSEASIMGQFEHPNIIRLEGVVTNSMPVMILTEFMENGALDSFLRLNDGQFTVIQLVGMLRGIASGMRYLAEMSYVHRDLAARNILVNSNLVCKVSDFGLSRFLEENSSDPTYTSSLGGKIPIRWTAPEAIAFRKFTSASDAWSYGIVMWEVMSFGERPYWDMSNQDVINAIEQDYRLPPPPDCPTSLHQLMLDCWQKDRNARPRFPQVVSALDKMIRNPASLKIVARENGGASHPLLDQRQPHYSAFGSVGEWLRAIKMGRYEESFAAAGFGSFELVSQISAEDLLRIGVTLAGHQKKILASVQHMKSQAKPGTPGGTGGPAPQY
The note with it: at 0.1 µM.

For test [5], the target named is T3, Ephrin type-B receptor 4 (Homo sapiens). The note with it: at 1 µM.
Test [6] has as its target Receptor tyrosine-protein kinase erbB-2 (Homo sapiens) (UniProt P04626). The note with it: at 0.1 µM.
Test [7] has the same target. The note with it: at 1 µM.
The target of test [8] is Receptor tyrosine-protein kinase erbB-4 (Homo sapiens) (UniProt Q15303). The note with it: at 0.1 µM.
Sequence of Receptor tyrosine-protein kinase erbB-4 (Homo sapiens) (Q15303 whole entry): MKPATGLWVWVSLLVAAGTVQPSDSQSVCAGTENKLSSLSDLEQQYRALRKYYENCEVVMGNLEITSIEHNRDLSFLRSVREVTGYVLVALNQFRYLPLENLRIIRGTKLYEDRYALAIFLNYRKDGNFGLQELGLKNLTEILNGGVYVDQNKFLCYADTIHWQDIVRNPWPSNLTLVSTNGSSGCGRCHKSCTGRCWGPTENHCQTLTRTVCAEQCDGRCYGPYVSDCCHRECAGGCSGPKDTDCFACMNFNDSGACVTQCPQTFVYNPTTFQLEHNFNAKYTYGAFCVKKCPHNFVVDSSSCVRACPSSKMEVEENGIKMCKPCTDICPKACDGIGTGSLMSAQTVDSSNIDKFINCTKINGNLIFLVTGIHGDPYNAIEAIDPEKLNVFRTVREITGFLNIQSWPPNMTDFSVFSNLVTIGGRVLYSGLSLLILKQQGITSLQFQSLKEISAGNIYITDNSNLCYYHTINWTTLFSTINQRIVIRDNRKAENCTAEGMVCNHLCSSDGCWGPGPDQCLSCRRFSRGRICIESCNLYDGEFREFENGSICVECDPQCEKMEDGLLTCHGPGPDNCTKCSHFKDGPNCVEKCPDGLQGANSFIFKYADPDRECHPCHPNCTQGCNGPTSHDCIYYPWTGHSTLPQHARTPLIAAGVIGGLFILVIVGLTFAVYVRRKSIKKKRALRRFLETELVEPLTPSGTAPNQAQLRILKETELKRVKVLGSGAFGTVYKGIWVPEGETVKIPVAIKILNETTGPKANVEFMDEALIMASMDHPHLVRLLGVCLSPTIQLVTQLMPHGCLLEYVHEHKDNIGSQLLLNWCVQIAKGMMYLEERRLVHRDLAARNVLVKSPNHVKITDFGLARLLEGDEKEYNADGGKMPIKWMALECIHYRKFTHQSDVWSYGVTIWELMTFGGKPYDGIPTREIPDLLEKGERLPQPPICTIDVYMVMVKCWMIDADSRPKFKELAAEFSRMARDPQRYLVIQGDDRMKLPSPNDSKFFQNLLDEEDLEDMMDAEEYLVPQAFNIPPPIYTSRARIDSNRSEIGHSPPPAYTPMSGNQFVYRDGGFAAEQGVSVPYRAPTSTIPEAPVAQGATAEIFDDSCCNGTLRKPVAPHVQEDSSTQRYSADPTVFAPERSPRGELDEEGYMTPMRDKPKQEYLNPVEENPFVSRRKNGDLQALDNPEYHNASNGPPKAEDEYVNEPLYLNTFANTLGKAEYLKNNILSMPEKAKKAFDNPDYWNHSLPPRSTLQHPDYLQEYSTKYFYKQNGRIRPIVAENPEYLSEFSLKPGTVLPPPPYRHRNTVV
Test [9] shares this target. The note with it: at 1 µM.
In test [10] the target is Tyrosine-protein kinase Fer (Homo sapiens) (UniProt P16591). The note with it: at 0.1 µM.
The target is the same in test [11]. The note with it: at 1 µM.
Test [12] has as its target Tyrosine-protein kinase Fes/Fps (Homo sapiens) (UniProt P07332). The note with it: at 0.1 µM.
For test [13] the target is unchanged. The note with it: at 1 µM.
Test [14] concerns the target Fibroblast growth factor receptor 1 (Homo sapiens) (UniProt P11362). The note with it: at 0.1 µM.
The target is the same in test [15]. The note with it: at 1 µM.
In test [16] the target is Fibroblast growth factor receptor 2 (Homo sapiens) (UniProt P21802). The note with it: at 0.1 µM.
Sequence of Fibroblast growth factor receptor 2 (Homo sapiens) (P21802 22-821 limits assumed): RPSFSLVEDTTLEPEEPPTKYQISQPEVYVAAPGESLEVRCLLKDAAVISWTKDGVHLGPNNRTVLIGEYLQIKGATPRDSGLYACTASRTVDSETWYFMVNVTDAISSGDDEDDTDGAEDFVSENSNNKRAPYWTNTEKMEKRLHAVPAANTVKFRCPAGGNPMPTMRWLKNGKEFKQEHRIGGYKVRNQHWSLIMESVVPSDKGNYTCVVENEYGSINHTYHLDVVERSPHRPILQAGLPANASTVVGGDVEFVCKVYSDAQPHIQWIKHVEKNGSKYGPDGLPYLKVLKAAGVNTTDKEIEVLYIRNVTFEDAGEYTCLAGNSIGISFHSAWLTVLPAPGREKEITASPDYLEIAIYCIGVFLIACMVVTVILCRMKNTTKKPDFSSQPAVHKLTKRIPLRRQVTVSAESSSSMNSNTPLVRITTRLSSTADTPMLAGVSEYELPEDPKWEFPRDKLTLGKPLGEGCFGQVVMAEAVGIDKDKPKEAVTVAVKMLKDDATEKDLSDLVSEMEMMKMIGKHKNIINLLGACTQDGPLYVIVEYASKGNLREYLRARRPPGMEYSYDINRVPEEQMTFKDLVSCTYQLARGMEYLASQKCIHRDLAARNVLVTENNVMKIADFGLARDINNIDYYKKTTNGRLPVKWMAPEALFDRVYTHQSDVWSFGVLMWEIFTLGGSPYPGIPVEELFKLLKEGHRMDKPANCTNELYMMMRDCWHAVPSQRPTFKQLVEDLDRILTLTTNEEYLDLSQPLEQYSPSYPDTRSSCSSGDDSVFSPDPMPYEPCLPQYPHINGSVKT
Test [17] has the same target. The note with it: at 1 µM.
The target of test [18] is Fibroblast growth factor receptor 3 (Homo sapiens) (UniProt P22607). The note with it: at 0.1 µM.
Test [19] shares this target. The note with it: at 1 µM.
Test [20] concerns the target Fibroblast growth factor receptor 4 (Homo sapiens) (UniProt P22455). The note with it: at 0.1 µM.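 Also: values are mean percent inhibition of FGFR4.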

Structures are written as SMILES.

Sequence of Fibroblast growth factor receptor 1 (Homo sapiens) (P11362 22-822 limits assumed): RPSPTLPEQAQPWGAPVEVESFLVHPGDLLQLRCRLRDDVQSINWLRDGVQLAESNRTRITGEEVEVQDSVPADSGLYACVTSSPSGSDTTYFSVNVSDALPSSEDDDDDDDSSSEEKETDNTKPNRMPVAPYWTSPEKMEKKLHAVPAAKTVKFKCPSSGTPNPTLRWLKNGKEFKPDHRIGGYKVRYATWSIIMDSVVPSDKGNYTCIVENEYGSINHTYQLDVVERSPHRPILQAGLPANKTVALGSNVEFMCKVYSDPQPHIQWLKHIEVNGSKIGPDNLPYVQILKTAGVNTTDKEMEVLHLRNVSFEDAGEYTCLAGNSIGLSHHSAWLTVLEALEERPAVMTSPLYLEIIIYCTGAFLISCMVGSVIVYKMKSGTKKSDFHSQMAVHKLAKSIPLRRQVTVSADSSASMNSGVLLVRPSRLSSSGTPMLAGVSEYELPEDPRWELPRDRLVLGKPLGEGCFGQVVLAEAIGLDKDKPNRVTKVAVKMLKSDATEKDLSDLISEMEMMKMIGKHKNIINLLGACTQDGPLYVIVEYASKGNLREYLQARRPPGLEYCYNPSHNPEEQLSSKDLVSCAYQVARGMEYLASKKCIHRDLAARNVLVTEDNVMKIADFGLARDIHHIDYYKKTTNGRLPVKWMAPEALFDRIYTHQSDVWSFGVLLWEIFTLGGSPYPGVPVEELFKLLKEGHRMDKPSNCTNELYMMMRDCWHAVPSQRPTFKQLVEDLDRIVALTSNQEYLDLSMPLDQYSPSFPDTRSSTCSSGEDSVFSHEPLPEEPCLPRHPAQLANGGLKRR
Sequence of Tyrosine-protein kinase Fes/Fps (Homo sapiens) (P07332 whole entry): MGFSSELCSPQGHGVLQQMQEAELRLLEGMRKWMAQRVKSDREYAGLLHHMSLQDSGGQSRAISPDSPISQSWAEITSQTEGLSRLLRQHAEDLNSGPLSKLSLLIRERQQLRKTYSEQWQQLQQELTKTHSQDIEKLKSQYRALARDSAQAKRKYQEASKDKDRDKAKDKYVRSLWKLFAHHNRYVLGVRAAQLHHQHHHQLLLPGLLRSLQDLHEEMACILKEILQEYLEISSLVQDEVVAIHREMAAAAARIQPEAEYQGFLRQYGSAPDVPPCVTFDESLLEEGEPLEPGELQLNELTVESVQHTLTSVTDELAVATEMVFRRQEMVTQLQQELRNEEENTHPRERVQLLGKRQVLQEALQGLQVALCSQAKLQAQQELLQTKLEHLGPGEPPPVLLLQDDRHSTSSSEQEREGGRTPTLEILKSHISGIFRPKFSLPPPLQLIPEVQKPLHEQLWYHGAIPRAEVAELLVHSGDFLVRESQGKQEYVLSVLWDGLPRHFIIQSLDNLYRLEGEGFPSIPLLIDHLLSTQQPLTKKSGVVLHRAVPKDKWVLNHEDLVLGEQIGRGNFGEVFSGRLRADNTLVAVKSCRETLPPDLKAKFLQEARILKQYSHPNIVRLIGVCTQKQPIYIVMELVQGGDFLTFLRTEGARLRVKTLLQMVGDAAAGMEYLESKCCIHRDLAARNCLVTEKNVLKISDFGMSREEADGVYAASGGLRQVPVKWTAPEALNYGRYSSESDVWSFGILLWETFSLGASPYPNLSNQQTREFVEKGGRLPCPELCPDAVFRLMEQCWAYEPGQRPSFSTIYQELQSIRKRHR
Sequence of Receptor tyrosine-protein kinase erbB-2 (Homo sapiens) (P04626 whole entry): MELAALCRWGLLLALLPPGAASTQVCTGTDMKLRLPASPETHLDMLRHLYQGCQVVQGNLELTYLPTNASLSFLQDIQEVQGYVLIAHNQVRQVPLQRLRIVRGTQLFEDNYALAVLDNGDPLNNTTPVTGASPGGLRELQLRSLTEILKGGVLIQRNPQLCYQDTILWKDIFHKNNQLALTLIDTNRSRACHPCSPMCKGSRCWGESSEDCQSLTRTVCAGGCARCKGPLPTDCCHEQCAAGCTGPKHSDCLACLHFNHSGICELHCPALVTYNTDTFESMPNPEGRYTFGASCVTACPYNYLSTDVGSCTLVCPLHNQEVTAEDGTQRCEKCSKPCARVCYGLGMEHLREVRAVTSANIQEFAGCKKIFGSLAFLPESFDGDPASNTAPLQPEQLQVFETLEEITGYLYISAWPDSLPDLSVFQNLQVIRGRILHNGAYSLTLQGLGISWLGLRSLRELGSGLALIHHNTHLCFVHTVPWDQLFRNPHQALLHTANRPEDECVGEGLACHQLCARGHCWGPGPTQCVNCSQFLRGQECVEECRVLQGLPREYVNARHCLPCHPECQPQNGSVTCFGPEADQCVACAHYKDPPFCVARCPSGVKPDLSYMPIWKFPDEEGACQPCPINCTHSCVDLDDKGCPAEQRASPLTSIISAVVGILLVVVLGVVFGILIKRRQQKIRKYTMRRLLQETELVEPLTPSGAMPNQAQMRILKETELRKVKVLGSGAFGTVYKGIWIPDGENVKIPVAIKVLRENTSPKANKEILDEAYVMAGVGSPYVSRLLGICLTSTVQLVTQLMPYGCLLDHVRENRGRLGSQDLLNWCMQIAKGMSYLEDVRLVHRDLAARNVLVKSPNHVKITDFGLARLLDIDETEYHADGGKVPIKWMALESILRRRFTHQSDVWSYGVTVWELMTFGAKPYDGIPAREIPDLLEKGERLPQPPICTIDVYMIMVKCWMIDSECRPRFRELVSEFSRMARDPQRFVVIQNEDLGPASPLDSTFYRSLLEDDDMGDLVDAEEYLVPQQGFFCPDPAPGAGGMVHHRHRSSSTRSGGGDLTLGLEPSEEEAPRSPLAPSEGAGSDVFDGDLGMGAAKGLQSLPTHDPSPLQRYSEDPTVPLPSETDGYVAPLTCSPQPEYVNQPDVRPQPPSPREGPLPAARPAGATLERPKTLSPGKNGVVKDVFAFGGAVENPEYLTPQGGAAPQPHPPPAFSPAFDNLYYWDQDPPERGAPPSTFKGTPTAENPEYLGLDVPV

In the case of `O=C(Nc1n[nH]c2cc(-c3ccccc3)ccc12)C1CC1`, the inhibition worked out at 17.1% in [1]; 2.9% in [2]; 2.89% in test [3]; 2.92% in [4]; 4.63% in [5]; 4.46% in test [6]. The inhibition was determined as 1.33% in [7]; 13.8% in test [8]; 15.8% in test [9]; 6.13% in [10]; 5.6% in test [11]; 2.97% in test [12]. Also, the inhibition came out at 2.53% in test [13]; 8.51% in test [14]; 2.95% in test [15]; 3.3% in [16]; 7.98% in test [17]; 6.47% in [18]. Besides, the inhibition in test [19] is 5.96%; in [20] it was -0.91%.
Take `COc1cccc(-n2cnc3c(N/N=C/c4ccncc4)ncnc32)c1`: the inhibition is 16.2% in [1]; -8.69% in [2]; -4.51% in [3]; -2.1% in test [4]; 0.65% in [5]; 0.94% in [6]. For the same molecule, the inhibition in [7] is 7.49%; in test [8], -3.73%; in [9] it was 2.45%; in test [10], 4.18%; in test [11], 4.82%; in test [12], -0.04%. For the same molecule, the inhibition is -1.27% in [13]; -7.19% in [14]; -2.61% in test [15]; -3.25% in [16]; 10.7% in [17]; -3.58% in test [18]. The inhibition is 3.63% in test [19] and -4.06% in test [20].
As for `NS(=O)(=O)c1ccc(Nc2cc(-c3ccc(O)c(F)c3)n[nH]2)cc1`, the inhibition was -1.29% in test [1]; -8.08% in test [2]; -5.11% in test [3]; -0.68% in [4]; -0.49% in [5]; -5.39% in test [6]. In addition, the inhibition in [7] is -4.29%; in test [9] it was -6.22%; in test [10] it was 5.83%; in test [11], 14.1%; in [12], -3.61%; in test [13] it was -0.97%. For the same molecule, the inhibition is -2.91% in test [14]; 8.63% in test [15]; -4.17% in test [16]; 9.61% in [17]; 1.11% in test [18]; 8.58% in [19]. In addition, the inhibition in [20] came out at 1.23%.
For the molecule `O=C1Nc2ccc(I)cc2C1=Cc1cc(Br)c(O)c(Br)c1`, the inhibition in [1] turned out to be 6.84%; in test [2], 0.93%; in test [3], 5.23%; in [4], 5.1%; in [5] it was 4.33%; in [6] it was 3.38%. The inhibition is 2.46% in [7]; 5.63% in [8]; 10.5% in test [9]; -1.96% in test [10]; 4.37% in [11]; 3.93% in test [12]. Besides, the inhibition in test [13] stood at 4.1%; in test [14], 5.92%; in test [15], 2.51%; in [16], 8.24%; in test [17], 7.14%; in test [18], 6.43%. Further, the figures for the inhibition in test [19] and in [20] were 5.73% and 5.1%, respectively.
